PubChem BioAssay
Values without a mark were called inactive. Calls of active or inactive are those of the source. Cut-off read from the data, not from the text of the source: active = fold change permeability below about 0.7 or above about 1.3; inactive = in between.

Assay: modulators of brain endothelial barrier permeability, primary screen, cell-based, FITC-avidin fluorescence, HTS (AID 1963498); note: test concentration not given here
Conditions: actives lie on both sides

Row | Structure (SMILES) | fold change permeability
1 | CCCCCCCCCC(=O)N[C@H](CN1CCOCC1)[C@H](O)c1ccccc1 | 0.9
2 | Nc1nc2ccc(Cl)cc2c2nc(-c3ccco3)nn12 | 1.3 (active)
3 | O=C(O)c1ccc(-c2c[nH]c3ncc(-c4ccccc4)cc23)cc1C1CCCC1 | 1.4 (active)
4 | CCCCS(=O)(=O)N[C@@H](Cc1ccc(OCCCCC2CCNCC2)cc1)C(=O)O | 1.5 (active)
5 | CCOC(=O)COc1ccc2c(c1)C[C@@H](NC[C@H](O)c1cccc(Cl)c1)CC2 | 1.1
6 | COc1cc(C(=O)OCCCN2CCCN(CCCOC(=O)c3cc(OC)c(OC)c(OC)c3)CC2)cc(OC)c1OC | 1.5 (active)
7 | O=C1NC(=O)c2cc(Nc3ccccc3)c(Nc3ccccc3)cc21 | 0.9
8 | CCCNC(=O)Nc1ccc(Oc2ncnc3cc(OC)c(OC)cc23)cc1Cl | 1.1
9 | Cc1nc2c([nH]1)c(=O)n(C)c(=O)n2Cc1ccco1 | 0.7 (active)
10 | CN(C)c1ccc(NCc2ccccn2)cc1 | 1.5 (active)
11 | OC(CCN1CCCCC1)(c1ccccc1)C1CCCCC1 (stereo not drawn) | 0.8
12 | O=S(=O)(c1cccc2c(I)cccc12)N1CCCNCC1 | 0.9
13 | CCCCCN(CCCOC)C(=O)C(CCC(=O)O)NC(=O)c1ccc(Cl)c(Cl)c1 (stereo not drawn) | 1
